Several values for one entry are separate records, joined by “and”; a condition that tells them apart may be missing. Equal entries are not always repeated. Hit rate of the full screen: of about 16,000 compounds, about 4,000 (25%) were called active. Not shown: some 26% with an inconclusive outcome. Calls come from the whole dose curve; as a rule, active = well fitted curve in the direction sought with a large enough effect; inconclusive = small, poorly fitted or top-dose-only effect, or effect the other way; inactive = no such curve, though single readings can be large or run the other way. Not all results are given here. The source holds several records for some structures; these can differ, active in one and inactive in another.
target: Cytochrome P450 2C9 (Homo sapiens) (UniProt P11712); assay: Cytochrome panel assay with activity outcomes; details: recombinant CYP, pro-luciferin dealkylation, luminescence, p450-cyp2c9; series mostly up to 57.1 µM; activity, negative = inhibition: at the top concentration
Sequence (P11712 whole entry, looked up): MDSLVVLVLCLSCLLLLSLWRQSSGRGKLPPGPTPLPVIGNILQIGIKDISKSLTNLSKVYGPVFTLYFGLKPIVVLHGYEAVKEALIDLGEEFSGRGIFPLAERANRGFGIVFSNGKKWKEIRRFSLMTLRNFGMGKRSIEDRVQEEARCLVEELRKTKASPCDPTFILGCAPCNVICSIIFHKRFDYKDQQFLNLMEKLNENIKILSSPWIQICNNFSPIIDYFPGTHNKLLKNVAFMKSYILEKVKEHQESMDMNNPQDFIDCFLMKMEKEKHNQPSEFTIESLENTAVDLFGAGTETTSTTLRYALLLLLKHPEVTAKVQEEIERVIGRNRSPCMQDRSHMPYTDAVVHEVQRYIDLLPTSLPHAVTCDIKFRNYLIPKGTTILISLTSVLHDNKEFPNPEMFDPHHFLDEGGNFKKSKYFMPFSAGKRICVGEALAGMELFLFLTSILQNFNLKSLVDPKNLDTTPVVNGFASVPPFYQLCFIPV
% is set by controls: 0 for no effect and ±100 for the full control effect.

| SMILES | activity, negative = inhibition | AC50 |
| --- | --- | --- |
| NCCc1ccc(O)cc1 | 3.64% (inactive) | – |
| CC1=NN=C(c2ccc(N)cc2)c2cc3c(cc2C1)OCO3 | – | inactive and 1.26 µM (active) |
| C[N+]1(C)CCO[C@@](O)(c2ccc(-c3ccc([C@]4(O)C[N+](C)(C)CCO4)cc3)cc2)C1 | -5.58% (inactive) | – |
| C[C@@]12CC[C@H]3[C@@H](CCC4=CC(=O)CC[C@]43C)[C@H]1CC[C@H]2C(=O)CO | -24.9% [at 25.6 µM] (inactive) | – |
| CN1CC[C@@]23c4ccccc4N[C@H]1[C@]21CCN(C)[C@@H]3Nc2ccccc21 | 19.2% [at 25.6 µM] (inactive) | – |
| Cc1cccc([C@H](C)c2cnc[nH]2)c1C | – | 0.2 µM (active) |
| CSC([N-]/N=C/c1cccc(C)n1)=[S]=[Cu].CS[C@H]([S-])[N-]/N=C/c1cccc(C)n1 | – | 0.251 µM (active) |
| CC(C)(C)CC(=O)NC(=S)Nc1ccccc1C(F)(F)F | – | 2.51 µM (active) |
| O=C(Nc1ccccc1)N1CC2(CCN(C(=O)Oc3ccccc3)CC2)C1 | inactive | – |
| CC1=C2[C@@H]3OC(=O)[C@@H](C)[C@@H]3CC[C@]2(C)C=CC1=O | -19.6% [at 25.6 µM] (inactive) | – |
| O=[N+]([O-])c1ccc2nc(N3CCNCC3)ccc2c1 | -10.6% (inactive) | – |
| C[C@](N)(CCP(=O)(O)O)C(=O)O | 7.57% (inactive) | – |
| CCOC(=O)N1CCC(NC(=O)CCc2nc(C3=CCN(C)CC3)no2)CC1 | inactive | – |
| C=C[C@]12CN(C)[C@H]3C1[C@@]1(C(=O)Nc4ccccc41)[C@H]1C[C@H]2[C@H]3CO1 | -13.2% [at 25.6 µM] (inactive) | – |
| CC[C@@H]1CN2CCc3cc(OC)c(OC)cc3[C@H]2C[C@@H]1C[C@H]1NCCc2cc(OC)c(OC)cc21 | 17.8% [at 25.6 µM] (inactive) | – |
| Oc1ccc([C@H](O)[C@@H]2CCCCN2)cc1O | -5.3% [at 11.4 µM] (inactive) | – |
| S=C=Nc1cccc(C2(N3CCCCC3)CCCCC2)c1 | -2.74% (inactive) | – |
| N=C1c2ccccc2CN1NC(=O)c1ccc(Cl)cc1 | -1.51% (inactive) | – |
| NCCc1ccc(S(=O)(=O)O)cc1[N+](=O)[O-] | 8.12% [at 11.4 µM] (inactive) | – |
| O=C(Oc1ccc([N+](=O)[O-])cc1)N1CCC(N2CCCCC2)CC1 | 10.1% (inactive) | – |
| CCCCN1C(=O)/C(=C\c2ccco2)C(=O)N(CCc2ccccc2)C1=O | – | 7.94 µM (active) |
| C=CCN1C(=O)NC(=O)/C(=C/c2cccn2C)C1=O | -22.7% (inactive) | – |
| C=CCN1C[C@H](C)N([C@H](c2ccc(C(=O)N(CC)CC)cc2)c2cccc(O)c2)C[C@H]1C | – | 3.98 µM (active) |
| CC(C)c1c(CN(C)[C@@H](C)Cc2ccccc2)n(C)n(-c2ccccc2)c1=O | – | 7.94 µM (active) |
| O=C(Nc1cccc(F)c1)N1CC2(CCNCC2)C1 | 5.38% (inactive) | – |
| O=C(O)c1ccccc1-c1c2cc(Br)c(=O)cc-2oc2[c]([Hg])c(O)c(Br)cc12 | – | 0.631 µM (active) |

| SMILES | activity, negative = inhibition | AC50 |
| --- | --- | --- |
| COc1cc2c3cc1Oc1c(O)c(OC)cc4c1[C@@H](Cc1ccc(cc1)Oc1cc(ccc1O)C[C@H]3N(C)CC2)N(C)CC4 | 2.87% [at 11.4 µM] (inactive) | – |
| c1cc(CCN2CCCCC2)ccn1 | 3.53% [at 11.4 µM] (inactive) | – |
| O=C(O)C(=O)Cc1ccc2c(c1)OCO2 | 25.4% [at 11.4 µM] (inactive) | – |
| CC(C)n1cnc2c(C(=O)N[C@H]3CN4CCC3CC4)cc(Cl)cc21 | – | 0.398 µM (active) |
| CN1[C@@H]2CC[C@H]1CC(NC(=O)c1nn(C)c3ccccc13)C2 (some centres not stated) | -3.75% (inactive) | – |
| O=C(O)[C@H]1[O][Sb][O][C@@H](C(=O)O)C1O (some centres not stated) | 14.9% [at 11.4 µM] (inactive) | – |
| C[C@H]1C(=O)O[C@@H]2CCN3CC=C(COC(=O)[C@@](C)(O)[C@@]1(C)O)[C@H]23 | 24.7% [at 25.6 µM] (inactive) | – |
| COc1ccc2[nH]cc(C3=CCNCC3)c2c1 | 1.78% (inactive) | – |
| Cc1ccc(S(=O)ON2CCC(C(=O)O)(c3ccccc3)CC2)cc1 (configuration not stated) | 4.74% [at 11.4 µM] (inactive) | – |
| CCCN1CCc2cccc3c2[C@@H]1Cc1ccc(O)c(O)c1-3 | -23.4% (inactive) | – |
| CC12CN3CC(C)(CN(C1)C31CCSCC1)C2=O | -7.66% (inactive) | – |
| c1csc(CN2CCC3(CCNCC3)CC2)n1 | 5.14% (inactive) | – |
| C[C@@]12CC[C@H]3[C@H](CC=C4C[C@@H](O)CC[C@@]43C)[C@@H]1CC[C@@H]2N(CCO)CCO | 7.98% [at 11.4 µM] (inactive) | – |
| c1ccc(N2CC[C@@]3(CCCNC3)C2)cc1 | -22.1% (inactive) | – |
| COc1ccc2c(c1)[C@]13CCCC[C@@H]1[C@H](C2)N(C)CC3 | 18.1% (inactive) | – |
| O=C(Oc1ccccc1)N1CCC2(CCN(Cc3ccccc3)CC2)CC1 | 7% (inactive) | – |
| [N-]=[N+]=NCC(=O)c1c[nH]c(=O)[nH]c1=O | -6.58% [at 11.4 µM] (inactive) | – |
| CCn1cnc2c(Nc3cccc(Cl)c3)nc(N[C@@H]3CCCC[C@H]3N)nc21 | -29.6% (inactive) | – |
| C[C@]12CCC3c4ccc(OCC(=O)O)cc4CCC3C1CCC2=O (some centres not stated) | -4.6% [at 11.4 µM] (inactive) | – |
| C[C@@H]1[C@@H]2Cc3ccc(O)cc3[C@@]1(C)CCN2CC1CC1 | -8.03% (inactive) | – |
| C[C@@]12CC[C@@H]3c4ccc(O)cc4C[C@H](CCCCCCCCCS(=O)CCCC(F)(F)C(F)(F)F)[C@H]3[C@@H]1CC[C@@H]2O (some centres not stated) | inactive | – |
| Cc1nc2ccccc2cc1C[N+]12CN3CN(CN(C3)C1)C2 | 18.3% [at 11.4 µM] (inactive) | – |
| O=c1[nH]c(=O)n([C@H]2C[C@H](O)[C@H](CO)O2)cc1/C=C\Br | 2.05% (inactive) | – |
| C[N+]1([O-])[C@H]2CC[C@H]1CC(OC(=O)[C@@H](CO)c1ccccc1)C2 (some centres not stated) | 3.51% [at 11.4 µM] (inactive) | – |
| O=[N+]([O-])c1cc(-c2ccc([As](=O)(O)O)cc2)ccc1[As](=O)(O)O | 16.8% [at 11.4 µM] (inactive) | – |
| CN1CCC2(CC1)CCN(C(=O)Oc1ccccc1)CC2 | 2.84% (inactive) | – |

| SMILES | activity, negative = inhibition | AC50 |
| --- | --- | --- |
| O=C(NCP(=O)(O)O)c1cccnc1 | 1.84% [at 11.4 µM] (inactive) | – |
| COCC(=O)N1CCC2(CCCN(Cc3ccncc3)C2)CC1 | – | 5.01 µM (active) |
| CC[n+]1c(/C=C/N(C)c2ccccc2)sc2ccc(Cl)cc21 | inactive | – |
| c1cnc(N2CCC3(CCNCC3)CC2)nc1 | -14.4% (inactive) | – |
| C[C@@H]1[C@@H](C)N1C[C@H](O)Cn1ccnc1[N+](=O)[O-] (some centres not stated) | 21.8% [at 11.4 µM] (inactive) | – |
| Clc1ccc([C@@H](OCCN2CCCCC2)c2ccccc2)cc1 | -7.32% [at 25.6 µM] (inactive) | – |
| CC(=O)NCCc1c[nH]c2ccccc12 | 4.14% (inactive) | – |
| CC(C)[C@@H]1CN[C@H](C(=O)O)[C@@H]1CC(=O)O | -12.5% (inactive) | – |
| CN1C(=O)CCS(=O)(=O)[C@@H]1c1ccc(Cl)cc1 | 8.83% [at 25.6 µM] (inactive) | – |
| COc1ccc(C(=O)OC2C[C@H]3CC[C@@H](C2)N3C)cc1OC (some centres not stated) | inactive | – |
| CC(C)N[C@@H](C)Cc1ccc(I)cc1 | -14.9% (inactive) | – |
| O=C(O)Cc1ccc([N+](=O)[O-])cc1[N+](=O)[O-] | 11.5% [at 11.4 µM] (inactive) | – |
| COc1ccc2[nH]c3c(c2c1)CCN=C3C | -24.9% [at 25.6 µM] (inactive) | – |
| CN1C(=O)C(=Cc2ccccc2Oc2ccc(Cl)c(F)c2)C(=O)N(C)C1=O | – | 6.31 µM (active) |
| N#C/C(=C\c1ccc(O)c(O)c1)C(N)=S | -22.3% (inactive) | – |
| C=Cn1ccnc1P(=S)(c1nccn1C=C)C1CCCCC1 | – | 11.2 µM (active) |
| C=C[C@@H]1CN2CC[C@H]1C[C@H]2[C@H](O)c1ccnc2ccccc12 | -2.06% [at 11.4 µM] (inactive) | – |
| O=C(O)/C=C\c1ccc[c]([Sb](=[O])([OH])[OH])c1 | 12.8% [at 11.4 µM] (inactive) | – |
| COc1cc(OC)c(/C=C2/C(=O)Nc3ccccc32)c(OC)c1 | – | 25.1 µM (active) |
| C[C@@H]1CC[C@@H]2N(C1)C[C@H]1[C@@](O)([C@H](O)C[C@]3(O)[C@H]4CC[C@H]5[C@]6(O)O[C@]4(C[C@]13O)[C@@]5(C)CC[C@@H]6O)[C@@]2(C)O | -2.76% [at 11.4 µM] (inactive) | – |
| COC(=O)C1=Nc2ccccc2/C1=C\c1c(O)n(-c2ccc(OC)cc2)c(=O)[nH]c1=O | – | 1.26 µM (active) |
| O=[N+]([O-])O[C@H]1CO[C@H]2[C@H]1OC[C@@H]2O[N+](=O)[O-] | 28.9% [at 25.6 µM] (inactive) | – |
| CC[N+](C)(C)c1cccc(O)c1 | 6.93% (inactive) | – |
| CCN1C[C@]2(C)CC[C@@H](O)[C@]34[C@@H]5CC6[C@@H](OC)C[C@@](O)([C@H]5[C@@H]6O)[C@@H](C[C@@H]23)[C@H]14 | 8.37% (inactive) | – |
| Nc1nc(N)c(N=Nc2ccc([As](=O)(O)O)cc2)c(=O)[nH]1 | 3.51% [at 11.4 µM] (inactive) | – |
